Compound activity: PubChem BioAssay, several laboratories
Shown are actives, neighbours in structure and some others; about 3.3% of the full set was active somewhere.
C2C12 statin: suppression of simvastatin myotoxicity. C2C12 myotubes + simvastatin, ATP luminescence, 48 h; scaled: DMSO 0, geranylgeraniol control 100. rescue of ATP level, % at 7.49 µM. actives 0.78% (n = 330,000). AID 602340;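 active means mean ATP rescue above about 67%, or every replicate alone reaching that limit, limit read from the data, passing the limit was not always enough; inconclusive means no clear call, values can overlap the other calls; inactive means mean under the limit and some replicate under it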;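 further: myotubes were challenged with 10 µM simvastatin during compound exposure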
Wnt act: activators of Wnt/beta-catenin signaling | Wnt/beta-catenin reporter cell assay, activator, plate reader | actives 1.2% (n = 300,000) | AID 743398 | activation, % at 9.35 µM; in the data active means activation above about 30%, passing the limit was not always enough; inconclusive means no clear call, values can overlap the other calls
MITF act: increases MITF-driven TRPM1 promoter luciferase signal | SK-MEL-5 TRPM1-promoter luciferase, 24 h; % of positive control, neutral wells = 0 | activation, % at 12.5 µM | actives 0.75% (n = 300,000);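 active means mean activation of at least 80% with every replicate also reaching 80%; inconclusive means mean reaches 80% but some replicate falls short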
FXN GAA850 act: activators of GAA850 frataxin (FXN) promoter. AID 540364. actives 0.56% (n = 360,000). HEK293 lucGAA850 FXN promoter luciferase reporter, 24 h; percent of 10 µM SAHA response. activation, % at 6 µM;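 active means activation above the average of all compounds screened plus 3 SD, cutoff fixed separately per campaign, cut at about 7.5% in these data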
esBAF inh: inhibitors of esBAF chromatin remodeling in mouse ES cells; Bmi1-luciferase knock-in reporter, 24 h; 100% = twice the neutral-well signal; reporter increase, % at 12.5 µM; actives 2% (n = 350,000); in the data active means activation above about 40%; inconclusive means no clear call, values can overlap the other calls;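 further: a rise in the Bmi1 reporter signal indicates esBAF inhibition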
GAA30 counter: GAA30 FXN promoter activation counter-screen; actives 66% (n = 1,900); activation, % at 6 µM; shares compounds with FXN GAA850 act; HEK293 lucGAA30 FXN promoter luciferase, 24 h; DMSO = 0%, 5 µM ipriflavone = 100%;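 active means mean activation above the mean of solvent-only control wells plus 3 SD, cut at about 22% in these data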;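 further: counterscreen of GAA850 promoter hits where activity marks nonselective or luminescence artifacts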
FXN GAA850 conf: GAA850 FXN promoter activation confirmation. shares compounds with FXN GAA850 act. HEK293 lucGAA850 FXN promoter luciferase reporter, 24 h; 100% = activation by SAHA. activation, % at 6 µM. actives 86% (n = 1,900);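 active means mean activation above a set limit taken from the primary screen, cut at about 8% in these data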
Of the large screens only hits and unclear results are named; the others gave an inactive call (follow-up assays come after a bar, where shown); ! = a repeat was not active.

CCC(C)[C@H](NS(=O)(=O)c1ccc(C)cc1)C(=O)N1CCC(C(=O)N2CCC(C(N)=O)CC2)CC1 (stereo not given in full)	FXN GAA850 act 18.6 | GAA30 counter inactive | FXN GAA850 conf inactive
O=c1[nH]c(SCc2cccc(Cl)c2)nc2ccccc12	none (no result: C2C12 statin, esBAF inh)
O=C(NCc1ccccc1)c1cc(C2CCCN(C(=O)c3cccs3)C2)on1 (stereo not given)	none (no result: MITF act)
Cc1ccc(N=Nc2c(C)[nH]n(-c3ccccc3)c2=O)cc1Br	none (no result: MITF act)
O=C(NCc1ccc2c(c1)OCO2)c1nc(S(=O)(=O)Cc2ccccc2)ncc1Cl	FXN GAA850 act 7.9 | GAA30 counter 38 | FXN GAA850 conf 70
CCCN(C)C[C@H]1Oc2ncc(-c3cccnc3)cc2C(=O)N([C@@H](C)CO)C[C@H]1C	none (no result: Wnt act, MITF act, FXN GAA850 act)
O=C(Nc1cc2c(cc1Cl)OCCCO2)c1ccccc1	FXN GAA850 act 8.8, esBAF inh 57.0 (no result: C2C12 statin) | GAA30 counter 107.0 | FXN GAA850 conf 41.2
Cc1ccc(-c2noc(C3CCCN(C(=O)c4ccccc4)C3)n2)o1 (stereo not given)	FXN GAA850 act 7.7 (no result: Wnt act) | GAA30 counter 107.2 | FXN GAA850 conf 29.5
COc1ccc(NC(=O)N2CCc3ccccc3C2)cc1OC	none
COc1ccccc1NS(=O)(=O)c1cc(NC(=O)/C=C/c2cccs2)ccc1N1CCOCC1	FXN GAA850 act 9.9 | GAA30 counter inactive | FXN GAA850 conf inactive
Cc1noc(C)c1S(=O)(=O)N(C)C[C@H]1OCCCC[C@@H](C)Oc2ccc(NC(=O)C3CCCCC3)cc2C(=O)N([C@@H](C)CO)C[C@@H]1C	none (no result: Wnt act, MITF act, FXN GAA850 act)
CCNC(=O)C[C@H]1CC[C@H]2[C@H](COc3ccc(NC(=O)Nc4ccc(C)cc4)cc3C(=O)N2C)O1	none (no result: Wnt act, MITF act, FXN GAA850 act)
Cc1ccnc(Nc2nc3ccccc3o2)n1	none
Cc1cccc2sc(NC(=O)c3ccc(Cl)s3)nc12	esBAF inh inconclusive
COc1cc(N2CCCC2)c(OC)cc1/C=C(/C#N)c1ccc(F)cc1	none
COc1ccccc1C(=O)Nc1ccc2c(c1)nc1n2CCSC1	FXN GAA850 act 8.0 (no result: C2C12 statin, MITF act, esBAF inh) | GAA30 counter 98.1 | FXN GAA850 conf 26.6
CCOC(=O)Nc1cc(NC(=O)OCC)c(C)nc1C	Wnt act inconclusive (no result: C2C12 statin, esBAF inh)
CO[C@H]1CN(C)C(=O)c2ccc(NC(=O)C3CC3)cc2OC[C@@H](C)N(Cc2cncnc2)C[C@@H]1C	none (no result: Wnt act, MITF act, FXN GAA850 act)
CC(=O)c1ccc(NC(=S)N(C)C2CCN(C)CC2)cc1	FXN GAA850 act 14.4 (no result: C2C12 statin, esBAF inh) | GAA30 counter 22.1 | FXN GAA850 conf inactive
CCOC(=O)C1=C(O)/C(=C/c2ccc(OCC(=O)O)c(OCC)c2)SC1=Nc1ccc(OC)cc1	none (no result: C2C12 statin, esBAF inh)
C[C@H](CO)N1C[C@H](C)[C@H](CN(C)C(=O)Nc2ccccc2)Oc2ncc(/C=C/c3ccccc3)cc2C1=O	none (no result: Wnt act, MITF act, FXN GAA850 act)
CC(C)(C)n1nnnc1C(c1ccc(F)cc1)N(Cc1ccc(F)cc1)Cc1ccco1 (stereo not given)	FXN GAA850 act 15.1 (no result: C2C12 statin, esBAF inh) | GAA30 counter inactive | FXN GAA850 conf 15.4
COCCNC(=O)C[C@H]1C=C[C@H](NS(=O)(=O)c2ccc(C)cc2)[C@@H](CO)O1	none (no result: Wnt act, MITF act, FXN GAA850 act)
Cc1ccc(Nc2nc(N)nc(CSc3nc4ccccc4s3)n2)cc1	FXN GAA850 act 11.5 (no result: Wnt act) | GAA30 counter 39.6 | FXN GAA850 conf 22.0
COc1cc2c(cc1OC)-c1cc(NC3CCCCCC3)nc(=O)n1CC2	FXN GAA850 act 12.1 | GAA30 counter 26.1 | FXN GAA850 conf 12.1
CCOc1ccc2c(c1)c(N=Nc1cccc(C(=O)O)c1)c(O)n2C	FXN GAA850 act 8.8 (no result: C2C12 statin, Wnt act, esBAF inh) | GAA30 counter 106.5 | FXN GAA850 conf 37.8
COc1ccc([C@@H]2[C@@H]3C(=O)N(C(C)(C)C)C(=O)[C@@H]3[C@]3(CC(C)C)C(=O)N(c4ccccc4)C(=O)N23)cc1	FXN GAA850 act 15 | GAA30 counter 40 | FXN GAA850 conf 18
CCN(CC)c1ccc(/C=N/N2CCN(Cc3ccccc3)CC2)c(O)c1	none (no result: C2C12 statin, esBAF inh)
Cc1cc(NC2CCCC2)n2ncc(-c3ccccc3)c2n1	none
CN(C)c1nc(C=C(C#N)C#N)c(Cl)n1-c1ccc(F)cc1	FXN GAA850 act 11.1 (no result: C2C12 statin, esBAF inh) | GAA30 counter inactive | FXN GAA850 conf 32.8
Fc1ccc(CSc2ncnc3scc(-c4ccccc4)c23)cc1	FXN GAA850 act 8.9 (no result: C2C12 statin, esBAF inh) | GAA30 counter 22.1 | FXN GAA850 conf 13.7
COC(=O)c1c(C)[nH]c(C(=O)CSc2ccc(Cl)cc2)c1C	FXN GAA850 act 8.3 | GAA30 counter 113.7 | FXN GAA850 conf 34.6
Cc1ccnc(NC(=O)Cc2ccc(-c3ccccc3)cc2)c1	FXN GAA850 act 7.9 (no result: C2C12 statin, esBAF inh) | GAA30 counter 100.8 | FXN GAA850 conf 46.2
COc1cc2ccccc2cc1C(=O)Nc1cc(C)ccn1	FXN GAA850 act 8.4, esBAF inh 55.4 | GAA30 counter 122.9 | FXN GAA850 conf 39.3
Cc1noc(C)c1C(=O)Nc1sc(C)c(-c2ccccc2)c1C#N	none (no result: Wnt act)
N=C1/C(=C/c2ccc(OCc3ccccc3F)cc2)C(=O)N=C2SC(CC(=O)N3CCOCC3)=NN12	none
COCCN1CCN(c2c(C)c(C)nc3cc(-c4cccc(OC)c4)nn23)CC1	FXN GAA850 act 10.0, esBAF inh 51.7 | GAA30 counter 72.0 | FXN GAA850 conf 20.3
CC(C)(C)c1csc(N/N=C/c2cccnc2)n1	FXN GAA850 act 7.9, esBAF inh 33.8 (no result: C2C12 statin) | GAA30 counter 91.5 | FXN GAA850 conf 37.0
c1ccc(CNc2nc(NCc3ccccc3)c3sccc3n2)cc1	FXN GAA850 act 10 (no result: MITF act) | GAA30 counter 46 | FXN GAA850 conf 17
Cc1cccc(-n2cc(-c3ccccc3)c3c(=O)[nH]cnc32)c1	FXN GAA850 act 8.9 (no result: C2C12 statin, esBAF inh) | GAA30 counter 22.8 | FXN GAA850 conf 11.1
COc1ccccc1NC1=C(Cl)C(=O)N(c2ccccc2)C1=O	none (no result: C2C12 statin, Wnt act, esBAF inh)
COc1cc2c(O)c3c(c(-c4ccc5c(c4)OCO5)c2cc1OC)C(=O)OC3	FXN GAA850 act 19.8 | GAA30 counter inactive | FXN GAA850 conf 26.6
CN(C)C(=O)CCC(=O)N1CCCC(C(=O)c2ccc3c4c(cccc24)CC3)C1 (stereo not given)	FXN GAA850 act 10 | GAA30 counter 44 | FXN GAA850 conf 13
C[C@@H]1CN([C@@H](C)CO)C(=O)c2cc(C#CC3CC3)cnc2O[C@H]1CN(C)C(=O)c1ccncc1	none (no result: Wnt act, MITF act, FXN GAA850 act, esBAF inh)
